# Assay results from PubChem BioAssay.
# Where “and” joins values, the source holds several entries; their conditions need not be identical. Identical values can stand only once.
# Assay: viability loss with induced miR-34 in A549 – imaging, A549 dox-inducible miR-34, nuclei and caspase counts, primary screen (AID 1347080); also: test concentration not given here
# Conditions: A549 miR-34 inducible, Hoechst nuclei count, 48 h; measured here: relative caspase fold change +Dox/-Dox
row,Compound,fold change
1,CCCCCCCC/C=C\CCCCCC(=O)OC,0.755
2,O=C(O)CCCCCC[C@@H]1C(=O)NC(=O)N1CCC(O)C1CCCCC1 (stereo partly drawn),2.01
3,CCCCC/C=C\C/C=C\C/C=C\C/C=C\CCCC(=O)OCc1ccsc1,1.02
4,CCCCC/C=C\C/C=C\CCCCCCCC(=O)OC[C@H](O)CO,0.477
5,CC/C=C\C/C=C\C/C=C\C/C=C\CCCCC(=O)OCC,1.28
6,CCC(C)[C@H]1O[C@]2(C=C[C@@H]1C)C[C@@H]1C[C@@H](C/C=C(\C)[C@@H](OC3C[C@H](OC)C(O[C@H]4C[C@H](OC)[C@@H](NC(C)=O)[C@H](C)O4)[C@H](C)O3)[C@@H](C)/C=C/C=C3\CO[C@@H]4[C@H](O)C(C)=C[C@@H](C(=O)O1)[C@]34O)O2 (stereo partly drawn),0.79
7,CCCC[C@H](C)C[C@H](O)/C=C/[C@H]1[C@H](O)CC(=O)[C@@H]1CCCC/C=C/C(=O)O,1.29
8,O=C(O)CCCCCC[C@H]1C(=O)C[C@@H](O)[C@@H]1/C=C/[C@@H](O)Cc1ccccc1,1.38
9,O=P(O)(O)O[C@H]1[C@@H](O)[C@H](O)[C@@H](OP(=O)(O)O)[C@H](OP(=O)(O)O)[C@H]1O,1.8
10,CCCCC[C@H](O)/C=C/[C@H]1CC[C@@H](O)[C@@H]1C/C=C\CCCC(=O)O,1.34
11,O=C(/C=C/c1cccc(C(=O)NO)c1)NO,1.09
12,CCCCCC(=O)/C=C/[C@@H]1[C@H](C/C=C\CCCC(=O)O)[C@H](O)C[C@H]1O,3.22
13,CCCCNC(=O)NS(=O)(=O)c1ccc(CO)cc1,0.775
14,CC(C)CCCC(C)NC(C)C (stereo not drawn),0.874
15,O=C(Cc1ccccc1Nc1c(Cl)cccc1Cl)Oc1ccc(-c2cc(=S)ss2)cc1,1.55
16,CC/C=C\C/C=C\C/C=C\C/C=C\CCCCC(=O)O,0.773
17,COc1ccc(/C=C/C(=O)Nc2c(O)cccc2C(=O)O)cc1OC,0.687
18,CCCCC[C@H](O)/C=C/[C@@H]1[C@H]2CC(CCCCC(=O)O)O[C@H]2C[C@H]1O (stereo partly drawn),1.39
19,CC(=O)c1ncc([C@@H](O)[C@H](O)[C@H](O)CO)[nH]1,2.05
20,OCCC/C=C/c1ccccc1,1.17

row,Compound,fold change
1,[O-]/[N+](=N/O[C@@H]1O[C@H](CO)[C@H](O)[C@H](O)[C@H]1O)N1CCCC1,0.427
2,OC[C@H]1NC[C@H](O)[C@@H](O)[C@@H]1O,0.787
3,CN(C)CCCCCCOc1ccc(-n2ccnc2)cc1,0.915 and 0.806
4,CC/C=C/C[C@H](O)/C=C/[C@H]1[C@H](O)CC(=O)[C@@H]1C/C=C\CCCC(=O)O,1.46
5,CCCCC[C@H](O)/C=C/[C@H]1OC(O)C[C@H](O)[C@@H]1CCCCCCC(=O)O (stereo partly drawn),1.26
6,CCCCC[C@H](O)/C=C/[C@@H]1c2cc(CCCCC(=O)O)n(-c3ccccc3)c2C[C@H]1O,1.14
7,CCCOCCCCCCCCCC(=O)O,1.03
8,C#CCOc1ccccc1CCCCCC(=O)NS(C)(=O)=O,0.875
9,FC(F)(F)c1ccc(/C=C/c2cc(Cl)cc(Cl)c2)cc1,0.839
10,O=C(O)CCC/C=C\C[C@H]1[C@@H](/C=C/[C@@H](O)CCc2ccccc2)[C@H](O)C[C@H]1O,0.334
11,NC1=NC(=O)/C(=C/c2ccc(O)cc2)S1,1.49
12,CCCCC/C=C\C/C=C\C/C=C\CCCCCCC(=O)OCC,0.794
13,CCCCC/C=C\C/C=C\C/C=C\C/C=C\CCCC(=O)S[C@H](COCCCCCCCCCCCCCCCC)COP(=O)([O-])OCC[N+](C)(C)C,0.9
14,CCCCCNC1=C(c2cn(C)c3ccccc23)C(=O)N(C)C1=O,1.69
15,CCCCCCCC/C=C\CCCCCCCC(=O)NCCS(=O)(=O)O,0.63
16,C[Se]CC[C@H](N)C(=O)O,0.907
17,C=C1O[C@@](CO)(n2cnc3c(N)ncnc32)[C@H](O)[C@@H]1O,1.1
18,CCCCCCCCCCCCCCCCCC(=O)N[C@H]1CCOC1=O,1.44
19,CCCCCCCCCCCCCC(=O)OCC,1.49

# Same assay, conditions: A549 miR-34 inducible, Hoechst nuclei count, 48 h; measured here: total cells with miR-34 induction; stronger effect = lower value
row,Compound,cell count
1,CCCCCCCC/C=C\CCCCCC(=O)OC,5020
2,O=C(O)CCCCCC[C@@H]1C(=O)NC(=O)N1CCC(O)C1CCCCC1 (stereo partly drawn),5520
3,CCCCC/C=C\C/C=C\C/C=C\C/C=C\CCCC(=O)OCc1ccsc1,6270
4,CCCCC/C=C\C/C=C\CCCCCCCC(=O)OC[C@H](O)CO,4490
5,CC/C=C\C/C=C\C/C=C\C/C=C\CCCCC(=O)OCC,5830
6,CCC(C)[C@H]1O[C@]2(C=C[C@@H]1C)C[C@@H]1C[C@@H](C/C=C(\C)[C@@H](OC3C[C@H](OC)C(O[C@H]4C[C@H](OC)[C@@H](NC(C)=O)[C@H](C)O4)[C@H](C)O3)[C@@H](C)/C=C/C=C3\CO[C@@H]4[C@H](O)C(C)=C[C@@H](C(=O)O1)[C@]34O)O2 (stereo partly drawn),4370
7,CCCC[C@H](C)C[C@H](O)/C=C/[C@H]1[C@H](O)CC(=O)[C@@H]1CCCC/C=C/C(=O)O,5710
8,O=C(O)CCCCCC[C@H]1C(=O)C[C@@H](O)[C@@H]1/C=C/[C@@H](O)Cc1ccccc1,5710
9,O=P(O)(O)O[C@H]1[C@@H](O)[C@H](O)[C@@H](OP(=O)(O)O)[C@H](OP(=O)(O)O)[C@H]1O,5820
10,CCCCC[C@H](O)/C=C/[C@H]1CC[C@@H](O)[C@@H]1C/C=C\CCCC(=O)O,5950
11,O=C(/C=C/c1cccc(C(=O)NO)c1)NO,4750
12,CCCCCC(=O)/C=C/[C@@H]1[C@H](C/C=C\CCCC(=O)O)[C@H](O)C[C@H]1O,5630
13,CCCCNC(=O)NS(=O)(=O)c1ccc(CO)cc1,5120
14,CC(C)CCCC(C)NC(C)C (stereo not drawn),8610
15,O=C(Cc1ccccc1Nc1c(Cl)cccc1Cl)Oc1ccc(-c2cc(=S)ss2)cc1,6130
16,CC/C=C\C/C=C\C/C=C\C/C=C\CCCCC(=O)O,5720
17,COc1ccc(/C=C/C(=O)Nc2c(O)cccc2C(=O)O)cc1OC,3430
18,CCCCC[C@H](O)/C=C/[C@@H]1[C@H]2CC(CCCCC(=O)O)O[C@H]2C[C@H]1O (stereo partly drawn),6700
19,CC(=O)c1ncc([C@@H](O)[C@H](O)[C@H](O)CO)[nH]1,5900
20,OCCC/C=C/c1ccccc1,5920

row,Compound,cell count
1,[O-]/[N+](=N/O[C@@H]1O[C@H](CO)[C@H](O)[C@H](O)[C@H]1O)N1CCCC1,6560
2,OC[C@H]1NC[C@H](O)[C@@H](O)[C@@H]1O,5000
3,CN(C)CCCCCCOc1ccc(-n2ccnc2)cc1,5270 and 6380
4,CC/C=C/C[C@H](O)/C=C/[C@H]1[C@H](O)CC(=O)[C@@H]1C/C=C\CCCC(=O)O,5700
5,CCCCC[C@H](O)/C=C/[C@H]1OC(O)C[C@H](O)[C@@H]1CCCCCCC(=O)O (stereo partly drawn),5640
6,CCCCC[C@H](O)/C=C/[C@@H]1c2cc(CCCCC(=O)O)n(-c3ccccc3)c2C[C@H]1O,6340
7,CCCOCCCCCCCCCC(=O)O,6150
8,C#CCOc1ccccc1CCCCCC(=O)NS(C)(=O)=O,5890
9,FC(F)(F)c1ccc(/C=C/c2cc(Cl)cc(Cl)c2)cc1,5620
10,O=C(O)CCC/C=C\C[C@H]1[C@@H](/C=C/[C@@H](O)CCc2ccccc2)[C@H](O)C[C@H]1O,5150
11,NC1=NC(=O)/C(=C/c2ccc(O)cc2)S1,6100
12,CCCCC/C=C\C/C=C\C/C=C\CCCCCCC(=O)OCC,6480
13,CCCCC/C=C\C/C=C\C/C=C\C/C=C\CCCC(=O)S[C@H](COCCCCCCCCCCCCCCCC)COP(=O)([O-])OCC[N+](C)(C)C,5810
14,CCCCCNC1=C(c2cn(C)c3ccccc23)C(=O)N(C)C1=O,6020
15,CCCCCCCC/C=C\CCCCCCCC(=O)NCCS(=O)(=O)O,6150
16,C[Se]CC[C@H](N)C(=O)O,8780
17,C=C1O[C@@](CO)(n2cnc3c(N)ncnc32)[C@H](O)[C@@H]1O,4870
18,CCCCCCCCCCCCCCCCCC(=O)N[C@H]1CCOC1=O,6650
19,CCCCCCCCCCCCCC(=O)OCC,5310
